Assay in all cases: qHTS profiling for inhibitors of Plasmodium falciparum proliferation (AID 504749); further: nearly all actives have a fitted effect of over 60% in size
Holding throughout (details): P. falciparum in erythrocytes, SYBR Green DNA, 72 h; series mostly up to 28.7 µM

For assay [1], the system named is CP238. The method in brief:
(§1)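 Parasite proliferation within erythrocytes, 72 h exposure. Endpoint: SYBR Green I fluorescence after overnight lysis at room temperature. Controls: 0.29 uM artemisinin, DMSO.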

Assay [2] deals with CP247. The method in brief: as §1
For assay [3], the system named is CP250. An outline of the steps:
as §1

In assay [4] the test system is CP252. An outline of the steps: as §1
In assay [5] the test system is CP256. An outline of the steps: as §1
Assay [6] has as its system CP260. An outline of the steps:
as §1

Assay [7] deals with CP262. The method in brief: as §1
In assay [8] the test system is CP265. The method in brief: as §1
The subject of assay [9] is CP266. The method in brief:
as §1

The subject of assay [10] is CP268. An outline of the steps: as §1

Records with an inconclusive call do not appear. Calls of active or inactive are those of the source. The call rests on the fitted dose curve; in most records, active means well fitted inhibition curve with a large enough effect; inconclusive means small, poorly fitted or top-dose-only effect; inactive means flat fitted curve, though single readings scatter. Where a SMILES comes first, the peptide text is derived from it. [ ]: non-standard residue; d: D form. pGlu = O=C1CC[C@@H](C(=O)O)N1; Thz = O=C(O)[C@@H]1CSCN1
Potency means the concentration at half of the fitted maximal effect.

Take `Cc1c(Nc2ncccc2C(=O)O)cccc1C(F)(F)F`: the Potency entry in assay [1], in assay [2], in assay [3], in assay [4], in assay [5] and in [6] was “inactive” throughout. Further, the Potency result in [7], in [8], in assay [9] and in [10] was “inactive” throughout.

With `N=c1ccn2c(n1)O[C@H]1[C@H](O)[C@@H](CO)O[C@H]12`, the Potency entry in [1], in assay [2], in [3], in assay [4], in assay [5] and in assay [6] was “inactive” in each case. Further, the Potency entry in [7], in assay [8], in assay [9] and in [10] was “inactive” in each case.

Consider `COc1ccc(/C=C/C(=O)Nc2ccccc2C(=O)O)cc1OC`, for which the Potency entry in assay [1], in assay [2], in assay [3], in assay [4], in assay [5] and in assay [6] was “inactive” each time. Besides, the Potency entry in assay [7], in [8], in assay [9] and in [10] was “inactive” in each case.

As for `Cc1ccccc1CNc1ncnc2c1ncn2C1OC(CO)C(O)C1O` (stereo not given), the Potency entry in assay [1], in [2], in assay [3], in [4], in [5] and in [6] was “inactive” each time. Further, the Potency result in assay [7], in [8], in assay [9] and in assay [10] was “inactive” each time.

As to `COc1ccc(-c2cc(=S)ss2)cc1`, the Potency result in assay [1], in [2], in [3], in assay [4], in [5] and in assay [6] was “inactive” in each case. Besides, the Potency entry in [7], in assay [8], in [9] and in [10] was “inactive” in each case.

With `CCCCCCCCCCCC(=O)[O][Sn]([CH2]CCC)([CH2]CCC)[O]C(=O)CCCCCCCCCCC`, the Potency entry in assay [1], in [2], in assay [3], in assay [4], in [5] and in assay [7] was “inactive” in each case. Also, the Potency result in [8], in assay [9] and in assay [10] was “inactive” each time. Moreover, the Potency in assay [6] is 10000 nM (active).

Consider `Nc1cc(-c2ccncc2)c[nH]c1=O`, for which the Potency result in [1], in assay [2], in assay [3], in assay [4], in assay [5] and in assay [6] was “inactive” in each case. For the same compound, the Potency entry in assay [7], in assay [8], in assay [9] and in assay [10] was “inactive” throughout.

In the case of `CCCOC(=O)c1ccc(O)cc1`, the Potency entry in assay [1], in assay [2], in assay [3], in [4], in assay [5] and in assay [6] was “inactive” throughout. The Potency result in assay [7], in assay [8], in [9] and in assay [10] was “inactive” each time.

Turning to `O=C(O)/C=C/C(O)c1ccc(Cl)cc1` (stereo not given), the Potency result in [1], in assay [2], in assay [3], in assay [4], in assay [5] and in [6] was “inactive” each time. In addition, the Potency result in [7], in assay [8], in [9] and in [10] was “inactive” throughout.

For the compound `Clc1ccccc1-c1nc(-c2ccncc2)no1`, the Potency entry in assay [1], in assay [2], in assay [3], in assay [4], in [5] and in [6] was “inactive” in each case. Also, the Potency entry in [7], in [8], in assay [9] and in assay [10] was “inactive” in each case.

Regarding `C=C(Nc1ccc(OCC)cc1)Nc1ccc(OCC)cc1`, the Potency result in assay [1], in [2], in [3], in assay [4], in [5] and in assay [6] was “inactive” each time. In addition, the Potency entry in assay [7], in assay [8], in assay [9] and in [10] was “inactive” in each case.

Take `C=CC(N)CCC(=O)O` (stereo not given): the Potency result in assay [1], in assay [2], in [3], in [4], in assay [5] and in [6] was “inactive” in each case. The Potency entry in assay [7], in assay [8], in assay [9] and in assay [10] was “inactive” in each case.

On to `CC1(C)S[C@@H]2[C@H](NC(=O)[C@H](NC(=O)N3CCN(S(C)(=O)=O)C3=O)c3ccccc3)C(=O)N2[C@H]1C(=O)O`, for which the Potency entry in assay [1], in assay [2], in assay [3], in assay [4], in [5] and in assay [6] was “inactive” throughout. Besides, the Potency result in [7], in assay [8], in assay [9] and in assay [10] was “inactive” throughout.

In the case of `O=C(Nc1ccc(C(=O)O)c(O)c1)c1ccccc1`, the Potency entry in assay [1], in assay [2], in assay [3], in assay [4], in assay [5] and in assay [6] was “inactive” throughout. The Potency entry in [7], in assay [8], in assay [9] and in assay [10] was “inactive” throughout.

As for `C=CCCCCCCCCC(=O)O`, the Potency entry in assay [1], in [2], in assay [3], in [4], in [5] and in [6] was “inactive” each time. In addition, the Potency result in assay [7], in [8], in assay [9] and in assay [10] was “inactive” in each case.

Turning to `O=C(O)Cc1ccc(-c2ccccc2)cc1`, the Potency entry in assay [1], in assay [2], in assay [3], in assay [4], in assay [5] and in assay [6] was “inactive” throughout. The Potency result in assay [7], in assay [8], in assay [9] and in assay [10] was “inactive” in each case.

For `Cc1ccc(C(=O)c2ccc(CC(=O)O)n2C)cc1`, the Potency result in [1], in assay [2], in [3], in assay [4], in assay [5] and in assay [6] was “inactive” in each case. Besides, the Potency result in assay [7], in assay [8], in assay [9] and in assay [10] was “inactive” each time.

Turning to `COc1cc(/C=C/C(=O)N2CCN(CC(=O)N3CCCC3)CC2)cc(OC)c1OC`, the Potency result in assay [1], in assay [2], in assay [3], in assay [4], in assay [5] and in assay [6] was “inactive” each time. Moreover, the Potency result in assay [7], in assay [8], in assay [9] and in assay [10] was “inactive” in each case.

Regarding `O=C(OCc1ccccc1)c1ccccc1`, the Potency entry in [1], in assay [2], in [3], in assay [4], in [5] and in assay [7] was “inactive” each time. The Potency entry in assay [8], in assay [9] and in [10] was “inactive” throughout. For the same compound, the Potency in assay [6] is 3160 nM (active).

Regarding `O=C1CC[C@@H](C(=O)N2CSC[C@H]2C(=O)O)N1` ([pGlu]-[Thz]-OH), the Potency result in [1], in assay [2], in assay [3], in [4], in assay [5] and in assay [6] was “inactive” throughout. Moreover, the Potency entry in assay [7], in [8], in assay [9] and in assay [10] was “inactive” throughout.

Turning to `[O-][n+]1ccccc1SSc1cccc[n+]1[O-]`, the Potency in assay [1] was 1120 nM (active); in [2] it was 891 nM (active); in [3], 708 nM (active); in [4], 1000 nM (active); in assay [5] it was 2000 nM (active); in assay [6] it was 708 nM (active). Besides, the Potency is 1070 nM (active) in assay [7], 1260 nM (active) in [8], 1510 nM (active) in [9] and 849 nM (active) in assay [10].

As to `CCCCCCCCCCCCCCCC(=O)OC(C)C`, the Potency entry in assay [1], in assay [2], in [3], in assay [4], in [5] and in assay [6] was “inactive” throughout. The Potency result in assay [7], in assay [8], in [9] and in assay [10] was “inactive” each time.

For the compound `Nc1ccc(C(=O)O)c(O)c1`, the Potency result in assay [1], in assay [2], in assay [3], in assay [4], in assay [5] and in [6] was “inactive” each time. Further, the Potency result in assay [7], in assay [8], in assay [9] and in [10] was “inactive” each time.

As for `C#C[C@]1(O)CC[C@H]2[C@@H]3CCc4cc(O)ccc4[C@H]3CC[C@@]21C`, the Potency entry in assay [1], in assay [2], in [3], in [4], in assay [5] and in assay [6] was “inactive” in each case. For the same compound, the Potency result in assay [7], in assay [8], in [9] and in assay [10] was “inactive” throughout.

Regarding `O=C(O)[C@H](CC(=O)N1C[C@H]2CCCC[C@H]2C1)Cc1ccccc1`, the Potency result in assay [1], in assay [2], in [3], in [4], in [5] and in assay [6] was “inactive” in each case. Besides, the Potency entry in assay [7], in [8], in assay [9] and in assay [10] was “inactive” each time.

As to `COc1cc2c3cc1Oc1cc(ccc1O)C[C@@H]1c4c(cc(OC)c(O)c4Oc4ccc(cc4)C[C@@H]3N(C)CC2)CC[N+]1(C)C`, the Potency entry in assay [1], in assay [2], in [3], in [4], in assay [5] and in assay [6] was “inactive” in each case. The Potency result in assay [7], in assay [8], in assay [9] and in [10] was “inactive” each time.

Take `CCOc1ccc2nc(S(N)(=O)=O)sc2c1`: the Potency result in assay [1], in assay [2], in [3], in assay [4], in assay [5] and in [6] was “inactive” each time. The Potency result in assay [7], in [8], in [9] and in [10] was “inactive” each time.

As to `CCCCCCCCCCCCCCCCCC(=O)O`, the Potency entry in [1], in assay [2], in assay [3], in assay [4], in assay [5] and in assay [6] was “inactive” in each case. For the same compound, the Potency result in [7], in assay [8], in [9] and in assay [10] was “inactive” in each case.

With `CCC1C(=O)OCC1Cc1cncn1C` (stereo not given), the Potency result in assay [1], in assay [2], in assay [3], in assay [4], in assay [5] and in assay [6] was “inactive” throughout. Also, the Potency result in assay [7], in [8], in assay [9] and in assay [10] was “inactive” each time.

These data come from PubChem BioAssay (NCATS).
